Here are results for six molecules from PubChem BioAssay.

Active and inactive are the calls of the source.

Test [1] concerns Plasmodium falciparum Sir2 (PF13_0152, Sir2A). Description: Plasmodium falciparum Sir2A binding compounds – biochemical, small-molecule microarray, 635 nm fluorescence, primary screen (AID 1098).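 Also: score merges spot fluorescence intensity with its signal-to-noise ratio.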 To be noted: fluorescence 635 nm, higher = more signal.
Test [2] is described as follows: probe aDKK1 binding to arrayed compounds – biochemical, biotinylated probe, 635/667 nm fluorescence, primary screen (AID 1099).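 Also: score merges 667nm spot fluorescence with signal to noise across triplicate slides.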 Particulars: small-molecule microarray, higher = more signal.
Test [3] is described as follows: probe aCHRDL2 binding to arrayed compounds – biochemical, biotinylated probe, 635/667 nm fluorescence, primary screen (AID 1100). To be noted: small-molecule microarray, higher = more signal.
Test [4] is described as follows: change in splice reporter luminescence, either direction, cell-based, HEK293, spliceosome inhibition project, primary screen (AID 1101).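 Also: HEK293 cells carrying a splicing-competent luciferase reporter gene; test concentration not given here.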 Particulars: HEK293 splicing luciferase reporter, 24 h, higher = more signal, called active from +8 up or from −8 down. For orientation: Reporter assays use an easily measured gene product as a stand-in for the process of interest.

Test [5] concerns the target Fibroblast growth factor 10 (Homo sapiens) (UniProt O15520). The experiment in a line: compounds binding fibroblast growth factor 10 – biochemical, small-molecule microarray, 635 nm fluorescence, primary screen (AID 1102). To be noted: FGF10 binding, fluorescence 635 nm, higher = more signal.
The test system of test [6] is glycogen synthase kinase-3 (GSK3A per assay name; protocol says GSK3B). Description: compounds binding glycogen synthase kinase-3 – biochemical, small-molecule microarray, 635 nm fluorescence, GSK3A, primary screen (AID 1103). Also: the record names both GSK3A and GSK3B. To be noted: fluorescence 635 nm, higher = more signal.
For test [7], the target named is Epidermal growth factor receptor (Homo sapiens) (UniProt P00533). The experiment in a line: compounds binding epidermal growth factor receptor – biochemical, small-molecule microarray, 635 nm fluorescence, primary screen (AID 1104).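 Also: score merges 667 nm emission intensity with spot signal to noise over triplicate slides.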 To be noted: EGFR binding, higher = more signal.
Test [8] addresses Follistatin-related protein 3 (Homo sapiens) (UniProt O95633). Description: compounds binding follistatin-related protein 3 – biochemical, small-molecule microarray, 635 nm fluorescence, primary screen (AID 1105).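 Also: score merges emission near 667 nm and signal to noise per printed spot across three slides.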 To be noted: FSTL3 binding, higher = more signal.
For test [9], the target named is Dickkopf-related protein 1 (Homo sapiens) (UniProt O94907). The experiment in a line: small molecules binding DKK1 protein – biochemical, small-molecule microarray, 635 nm fluorescence scan, primary screen (AID 1106).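 Also: score merges emission near 667 nm with signal to noise over three replicate slides.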 To be noted: higher = more signal.
Test [10] relates to Inhibin beta A chain (activin A). Description: small molecules binding activin A – biochemical, small-molecule microarray, 635 nm fluorescence scan, primary screen (AID 1107).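 Also: mouse activin A protein probed at 4.33 µg/mL on printed slides; score merges bound-protein fluorescence near 667 nm with spot signal-to-noise.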 To be noted: INHBA, higher = more signal.
The test system of test [11] is Human papillomavirus type 1a protein E7 (residues 44-93). Description: small molecules binding HPV E7 44-93 – biochemical, small-molecule microarray, residues 44-93, 635 nm fluorescence, primary screen (AID 1108).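 Also: E7 fragment applied at 1 µg/mL in TBST for 1 h at 4 C; score combines spot fluorescence with its signal to noise ratio.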 To be noted: fluorescence 635 nm, higher = more signal.
Test [12] in a line: hepatitis C replication reporter changes, two-sided – Huh7 cells, luciferase reporter, HCV replication inhibitor project, primary screen (AID 1109).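 Also: huh7 hepatoma cells harbouring a luciferase neomycin HCV replicon reporter; luciferase luminescence as measure of HCV replicon replication; test concentration not given here.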 To be noted: Huh7 HCV replicon luciferase reporter, 48 h; higher = more signal.
Test [13] addresses Left-right determination factor 2 (Homo sapiens) (UniProt O00292). The experiment in a line: small molecules binding LEFTY2 protein – biochemical, small-molecule microarray, 635 nm fluorescence scan, primary screen (AID 1110). To be noted: higher = more signal.
Test [14] addresses Calmodulin-1 (Homo sapiens) (UniProt P0DP23). Description: small molecules binding calmodulin-1 with EGTA – biochemical, small-molecule microarray, Cy5-labelled CALM1, profiling panel (AID 1111).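 Also: labelled calmodulin applied in Tris saline Tween buffer holding calcium plus EGTA and DTT.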 Particulars: Cy5-CALM1 binding fluorescence, higher = more signal.
For test [15] the target is unchanged. The experiment in a line: small molecules binding Ca-loaded calmodulin-1 – biochemical, small-molecule microarray, Cy5-labelled CALM1, plus calcium, artefact control for SMM control-protein annotation, profiling panel (AID 1112).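 Also: score merges spot fluorescence with signal to noise from triplicate slides.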 Particulars: Cy5-CALM1 binding fluorescence, higher = more signal.
The nature of test [16]: probe aWnt5a binding to arrayed compounds – biochemical, biotinylated probe, 635/667 nm fluorescence, primary screen (AID 1113).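 Also: score merges 667 nm fluorescence intensity with signal-to-noise per printed feature.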 Particulars: small-molecule microarray, higher = more signal.
Test [17] is described as follows: probe aShh binding to arrayed compounds – biochemical, biotinylated probe, 635/667 nm fluorescence, primary screen (AID 1114).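 Also: probe is biotin-labelled aShh protein from a stem cell growth factor screen; measures binding of labelled protein to compounds printed on the slide; score merges feature fluorescence at 667 nm with signal-to-noise.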 To be noted: small-molecule microarray, higher = more signal.
The nature of test [18]: probe aNog binding to arrayed compounds – biochemical, biotinylated probe, 635/667 nm fluorescence, primary screen (AID 1115).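 Also: probe is biotinylated aNog protein used at 0.15 µg/mL for 1 h at 4 C; z-score combines 667 nm fluorescence of each spot with its signal to noise.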 Particulars: small-molecule microarray, higher = more signal.
Test [19] addresses Torsin-1A-interacting protein 1 (Homo sapiens) (UniProt Q5JTV8). The experiment in a line: compound microarray binding of lysate hLAP1 – cell lysate, small-molecule microarray, COS7 lysate, 635/667 nm fluorescence, primary screen (AID 1116). To be noted: 635 nm fluorescence, higher = more signal.
The target of test [20] is Alpha-bungarotoxin (Bungarus multicinctus) (UniProt P60615). Description: compounds binding labelled alpha-BTX control protein – biochemical, small-molecule microarray, Alexa647 label, 635/667 nm fluorescence, artefact control for SMM control protein annotation, profiling panel (AID 1117). To be noted: alpha-BTX-A647 binding fluorescence, higher = more signal.
Alpha-bungarotoxin (Bungarus multicinctus), sequence (P60615 whole entry, looked up): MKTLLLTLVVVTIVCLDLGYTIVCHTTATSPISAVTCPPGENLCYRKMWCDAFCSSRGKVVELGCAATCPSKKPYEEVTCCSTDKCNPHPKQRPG

Dickkopf-related protein 1 (Homo sapiens), sequence (O94907 whole entry, looked up): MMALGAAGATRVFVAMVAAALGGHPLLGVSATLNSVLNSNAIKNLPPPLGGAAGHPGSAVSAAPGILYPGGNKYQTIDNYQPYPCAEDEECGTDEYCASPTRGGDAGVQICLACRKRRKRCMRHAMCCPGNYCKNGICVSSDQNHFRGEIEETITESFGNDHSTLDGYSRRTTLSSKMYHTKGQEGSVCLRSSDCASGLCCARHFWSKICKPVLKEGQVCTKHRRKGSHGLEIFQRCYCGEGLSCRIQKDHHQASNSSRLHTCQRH
Epidermal growth factor receptor (Homo sapiens), sequence (P00533 whole entry, looked up): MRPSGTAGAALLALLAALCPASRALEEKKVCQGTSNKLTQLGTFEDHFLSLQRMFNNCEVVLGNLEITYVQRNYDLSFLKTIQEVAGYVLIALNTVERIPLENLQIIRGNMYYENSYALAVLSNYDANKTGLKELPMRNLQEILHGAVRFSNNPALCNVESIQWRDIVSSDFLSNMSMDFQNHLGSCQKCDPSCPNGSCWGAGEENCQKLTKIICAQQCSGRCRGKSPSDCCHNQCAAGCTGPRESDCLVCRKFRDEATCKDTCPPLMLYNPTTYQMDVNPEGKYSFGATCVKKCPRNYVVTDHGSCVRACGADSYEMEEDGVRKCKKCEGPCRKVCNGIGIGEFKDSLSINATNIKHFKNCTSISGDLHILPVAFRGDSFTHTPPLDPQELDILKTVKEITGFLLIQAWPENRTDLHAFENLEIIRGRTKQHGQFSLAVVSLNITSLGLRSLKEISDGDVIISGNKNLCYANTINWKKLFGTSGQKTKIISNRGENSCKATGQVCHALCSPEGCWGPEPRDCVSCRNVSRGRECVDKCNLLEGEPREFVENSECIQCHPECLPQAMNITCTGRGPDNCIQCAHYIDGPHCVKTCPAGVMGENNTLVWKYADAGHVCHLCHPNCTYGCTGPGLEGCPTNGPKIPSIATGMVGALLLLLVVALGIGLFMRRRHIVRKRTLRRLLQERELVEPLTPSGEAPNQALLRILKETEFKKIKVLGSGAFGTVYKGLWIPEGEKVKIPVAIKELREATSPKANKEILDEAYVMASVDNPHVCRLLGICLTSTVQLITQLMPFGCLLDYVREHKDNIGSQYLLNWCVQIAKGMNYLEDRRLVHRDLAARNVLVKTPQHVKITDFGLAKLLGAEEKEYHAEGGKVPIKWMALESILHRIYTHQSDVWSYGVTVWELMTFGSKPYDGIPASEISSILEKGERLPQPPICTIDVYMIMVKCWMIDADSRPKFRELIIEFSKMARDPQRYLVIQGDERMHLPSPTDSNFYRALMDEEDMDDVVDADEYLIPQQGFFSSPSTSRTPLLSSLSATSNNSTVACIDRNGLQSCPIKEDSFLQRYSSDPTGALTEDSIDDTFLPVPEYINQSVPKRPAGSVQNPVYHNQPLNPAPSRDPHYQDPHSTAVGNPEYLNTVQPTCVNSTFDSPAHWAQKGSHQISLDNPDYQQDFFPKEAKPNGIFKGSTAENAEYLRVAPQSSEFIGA
Torsin-1A-interacting protein 1 (Homo sapiens), sequence (Q5JTV8 whole entry, looked up): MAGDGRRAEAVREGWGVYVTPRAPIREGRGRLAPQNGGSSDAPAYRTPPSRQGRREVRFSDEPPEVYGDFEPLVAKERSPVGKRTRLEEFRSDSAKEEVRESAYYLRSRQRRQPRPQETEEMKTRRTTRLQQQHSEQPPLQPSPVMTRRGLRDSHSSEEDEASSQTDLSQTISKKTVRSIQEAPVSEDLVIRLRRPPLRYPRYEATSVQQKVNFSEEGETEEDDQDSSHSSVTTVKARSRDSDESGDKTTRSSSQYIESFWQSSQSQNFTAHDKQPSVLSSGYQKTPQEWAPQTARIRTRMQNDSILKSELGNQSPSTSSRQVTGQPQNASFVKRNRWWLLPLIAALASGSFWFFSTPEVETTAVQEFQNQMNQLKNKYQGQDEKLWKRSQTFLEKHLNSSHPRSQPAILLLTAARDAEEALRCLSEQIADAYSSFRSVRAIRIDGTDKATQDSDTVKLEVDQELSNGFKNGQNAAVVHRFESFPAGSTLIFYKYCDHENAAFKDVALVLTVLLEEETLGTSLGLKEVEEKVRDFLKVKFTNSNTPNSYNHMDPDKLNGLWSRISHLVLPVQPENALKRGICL
Follistatin-related protein 3 (Homo sapiens), sequence (O95633 whole entry, looked up): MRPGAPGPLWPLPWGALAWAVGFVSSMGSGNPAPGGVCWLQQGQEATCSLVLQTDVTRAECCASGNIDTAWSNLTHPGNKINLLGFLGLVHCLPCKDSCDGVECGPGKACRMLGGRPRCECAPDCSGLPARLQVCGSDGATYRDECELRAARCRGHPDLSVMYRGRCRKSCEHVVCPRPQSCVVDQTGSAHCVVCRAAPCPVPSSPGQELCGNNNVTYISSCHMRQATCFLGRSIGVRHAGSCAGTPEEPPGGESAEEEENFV
Left-right determination factor 2 (Homo sapiens), sequence (O00292 whole entry, looked up): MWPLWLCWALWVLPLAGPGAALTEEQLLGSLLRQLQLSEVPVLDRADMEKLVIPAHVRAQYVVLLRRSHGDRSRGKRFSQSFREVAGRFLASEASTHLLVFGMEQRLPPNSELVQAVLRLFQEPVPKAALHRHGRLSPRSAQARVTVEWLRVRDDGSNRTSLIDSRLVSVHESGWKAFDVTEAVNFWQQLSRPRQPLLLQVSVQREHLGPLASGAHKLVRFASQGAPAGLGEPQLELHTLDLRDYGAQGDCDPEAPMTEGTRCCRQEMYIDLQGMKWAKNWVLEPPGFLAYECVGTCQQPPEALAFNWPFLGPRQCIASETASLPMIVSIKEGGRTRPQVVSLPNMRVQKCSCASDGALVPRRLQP
Fibroblast growth factor 10 (Homo sapiens), sequence (O15520 whole entry, looked up): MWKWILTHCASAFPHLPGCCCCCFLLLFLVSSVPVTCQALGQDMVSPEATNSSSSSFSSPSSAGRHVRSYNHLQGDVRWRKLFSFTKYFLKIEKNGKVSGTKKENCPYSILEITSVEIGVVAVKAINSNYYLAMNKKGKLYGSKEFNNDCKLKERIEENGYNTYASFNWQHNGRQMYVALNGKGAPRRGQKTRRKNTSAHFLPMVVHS

Turning to `CCCNC(=O)[C@@]1(Sc2ccc(C)cc2)CC(=O)N(Cc2ccccc2Cl)[C@@H]1c1ccc(CO)cc1`, the composite z-score in [1] turned out to be 0.237; in [2] it was 0.866; in test [3] it was 0.956; in [5] it was 0.719; in test [6] it was 1.28; in [7], 0.566. For the same molecule, the composite z-score in test [8] worked out at 1.06; in test [9], 1.22; in test [10] it was 1.42; in test [11], 0.658; in test [13], 0.546; in test [14], 0.857. The composite z-score in [15] was 1.03; in [16], -0.0478; in test [17] it was 0.0407; in test [18], 0.0021; in test [19], 0.574; in test [20] it was 2.05. Besides, the results for the z-score in test [4] and in [12] were -2.31 (inactive) and -2.42, respectively.

`C[C@@H]1CC[C@H]2C(=O)N3[C@@H](CC[C@@H](C)[C@@H]3c3cccc(N4CCOCC4)c3)C(=O)N2[C@H]1c1cccc(Br)c1`: the composite z-score in test [1] was found to be 1.1; in [2], 0.113; in test [3], 0.26; in test [5] it was 0.695; in test [6] it was 0.989; in test [7], 0.31. Besides, the composite z-score turned out to be 0.53 in test [8]; 0.327 in test [9]; 0.6 in [10]; 0.396 in test [11]; 0.458 in test [13]; 0.361 in [14]. The composite z-score in [15] is -0.0482; in [16], -0.0357; in test [17], -0.138; in test [18], 0.0205; in test [19] it was 0.868; in [20], 1.6. Further, the z-score in test [4] is 0.0479 (inactive); in [12] it was -1.97.

`CO[C@H]1COC(=O)[C@H](C)NC(=O)CC=C[C@@H](C)[C@H](NS(=O)(=O)c2ccc(C)cc2)COC(=O)CC=C[C@@H]1C`: the composite z-score in test [1] was 0.997; in test [2], -0.667; in [3], -1.28; in [5], 0.27; in test [6] it was -0.0078; in test [7], 0.778. Moreover, the composite z-score was 0.956 in test [8]; 0.979 in test [9]; 1.47 in test [10]; -0.9 in [11]; 0.285 in [13]; -1.11 in test [14]. Moreover, the composite z-score in test [15] was -1.46; in test [16], -0.137; in test [17] it was -0.0709; in [18] it was -0.12; in test [19] it was 0.368; in test [20] it was -0.555. For the same molecule, the z-score in test [4] was -0.489 (inactive); in test [12], -0.05.

Consider `[N-]=[N+]=NCc1ccccc1C[C@@]1(C(=O)N2CCOCC2)N=C(c2ccc(OCCCO)cc2)O[C@@H]1c1ccccc1N=[N+]=[N-]`, for which the composite z-score was 1.45 in [1]; 1.41 in test [2]; 1.31 in test [3]; 1.42 in [5]; 0.683 in [6]; -0.11 in test [7]. Also, the composite z-score in test [8] was 0.436; in [9], -0.433; in test [10], 1.32; in test [11], 0.425; in test [13], -0.139; in [14], 2.15. The composite z-score was determined as 1.13 in test [15]; 0.208 in test [16]; 0.412 in test [17]; 1.64 in test [18]; 1.74 in test [19]; 2.84 in test [20]. Moreover, the z-score was -0.531 (inactive) in [4] and -1.14 in test [12].

For `CC(C)CNC(=O)[C@@]1(C)c2ccccc2C(=O)N(Cc2ccc(OC(F)(F)F)cc2)[C@H]1c1ccc(CO)cc1`, the composite z-score in test [1] was -0.857; in test [2], 0.629; in test [3], 1.14; in [5] it was -0.494; in [6], -0.694; in test [7], -1.15. In addition, the composite z-score in test [8] is -0.877; in test [9] it was -0.973; in test [10], 0.159; in test [11] it was -1.2; in test [13] it was -1.22; in test [14], -0.381. Further, the composite z-score was 0.787 in [15]; -0.147 in test [16]; -0.0769 in test [17]; 0.264 in test [18]; 1.5 in test [19]; -0.36 in test [20]. The results for the z-score in test [4] and in test [12] were 0.581 (inactive) and 0.173, respectively.

Take `CC(C)[Si]1(C(C)C)OCc2cc(C3CC3)nc(-c3ccccc3)c21`: the composite z-score in test [1] is 0.0305; in test [2], -0.294; in [3], 0.525; in test [5] it was -0.395; in test [6] it was -1.24; in test [7], -0.385. For the same molecule, the composite z-score was -0.708 in [8]; -0.342 in test [9]; 1.21 in test [10]; -0.84 in test [11]; -0.231 in [13]; -1.23 in test [14]. Also, the composite z-score is -0.183 in test [15]; -0.15 in test [16]; -0.09 in test [17]; -0.0841 in test [18]; -0.694 in [19]; -0.249 in [20]. In addition, the z-score in test [4] is -2.27 (inactive); in [12] it was -0.222.
